Several values for one entry are separate records, joined by “and”; a condition that tells them apart may be missing. Identical values can stand only once. This is part of a sample that, as a whole, favours compounds with a hit. Of some 83,000 tested, about 20% had one in any assay.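 The endpoint reported here, percent growth, reads 100 for growth as untreated, 0 for no net growth and -100 for all cells dead.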 Activity calls are given as the source filed them. The calls were made as follows: active = growth percent below 10; inactive = the rest.
Test system: HCC-2998 colon
Assay: NCI-60 one-dose screen, 48 h (100 = growth as untreated, 0 = no growth, -100 = all killed)
Conditions: 10 µM unless noted

Row | SMILES | growth
1 | CCOC(=O)c1c(-c2ccc(C)cc2)c(C#N)c(=O)n(-c2cccc(C(F)(F)F)c2)c1N | 107% (inactive)
2 | c1cc(NCCCCN2CCOCC2)c2ccc3c(ccc4c(NCCN5CCOCC5)ccnc43)c2n1 | 87.8% (inactive)
3 | CCCO/N=C/c1ccccn1 | 110% (inactive) and 105% (inactive)
4 | O=C(Nc1ncc(Cc2cccc(C(F)(F)F)c2)s1)c1ccc(-n2cnnn2)cc1 | 48.9% (inactive)
5 | N=C(N)c1ccc(-c2ccc(-c3ccc(Cl)c(Cl)c3)s2)cc1 | -53.7% (active)
6 | NC(=O)c1c(NC(=O)/C=C/c2cccs2)sc2c1CCC(=O)C2 | 85.2% (inactive)
7 | CCOc1ccccc1NC(=O)c1cc2ccccc2cc1O | 76.3% (inactive)
8 | O=C(CCl)n1nnnc1Cc1ccccc1 | 94.6% (inactive)
9 | CCNC(=S)n1nc(SC)c(C(=O)OCC)c1N | 116% (inactive)
10 | CC/C(=C(/c1ccc(Cl)cc1)c1ccc(OCCN2CCOCC2)cc1)c1ccccc1 | 99.8% (inactive)
11 | O=S(=O)(O)c1ccc(N=Nc2ccc(N=Nc3cccc4ccccc34)c(S(=O)(=O)O)c2)cc1 | 108% (inactive)
12 | Nn1c(-c2ccc(Cl)cc2)nc2c(-c3ccc(Cl)cc3)nc3ccc(Cl)cc3c2c1=O | 372% (inactive)
13 | Nc1ncnc2c1C(c1ccc([N+](=O)[O-])cc1)c1sc3c(F)cccc3c1O2 (stereo not drawn) | 115% (inactive)
14 | COc1ccc(C/C(C)=C(/c2ccc(OCCN3CCCCCC3)cc2)c2ccc(OC(=O)c3ccccc3)cc2)cc1 | 105% (inactive)
15 | COc1ccc2c(c1)oc1c(C)c3c(c(C)c12)C(=O)N(Nc1ccccc1)C3=O | 105% (inactive)
16 | CC(=O)c1c(C)nc(SCC(=O)Nc2ccc(Cl)cc2)n1-c1ccc(Cl)cc1 | 102% (inactive)
17 | C=C1C(=O)O[C@H]2[C@H]1CC/C(CNS(=O)(=O)c1ccc3ccccc3c1)=C\CC[C@@]1(C)O[C@@H]21 | -57.7% (active)
18 | CN(Cc1ccccc1)c1nc(Cl)c(C2CC(c3ccc4c(c3)OCO4)=NN2c2cc(Cl)cc(Cl)c2)s1 (stereo not drawn) | 106% (inactive)
19 | Cc1cnc(C(=O)NNc2nc3sc4c(c3c(=O)[nH]2)C(C)CCC4)cn1 (stereo not drawn) | 11.1% (inactive)
20 | N#CC1=C(N)Oc2c(sc3c(Br)cccc23)C1c1ccccn1 (stereo not drawn) | 72.9% (inactive)

Row | SMILES | growth
21 | Cc1cc2nc(C(Cl)Cl)nc(-c3ccc(Cl)cc3)n2n1 | -77% (active)
22 | COc1ccc(/C=C2/C(=O)N=C3N2NC(c2ccccc2)=CN3c2ccccc2)cc1 | 97.7% (inactive)
23 | Nc1nc(Nc2ccc(F)cc2)nn1C(=O)c1cc(Cl)ccc1Cl | 86.3% (inactive)
24 | O=C1C=C(Nc2ccccc2)c2ncccc2C1=O | -89.1% (active)
25 | O=C(N/N=C/c1ccc(O)cc1O)c1cccc(Nc2ccnc(C(F)(F)F)c2)c1 | 33.7% (inactive)
26 | O=C(N=Nc1c(O)[nH]c2ccccc12)Nc1ccc(Br)cc1 | 104% (inactive)
27 | Cc1nonc1-c1ccc2c(c1)OCO2 | 100% (inactive) and 107% (inactive)
28 | COc1ccc(-c2c[nH]c(C(=O)O)c2-c2cc(OC)c(OC)c(OC)c2)cc1 | 84.6% (inactive)
29 | OCCN1CCN(CC/C=C2\c3ccccc3Sc3ccc(Cl)cc32)CC1 | -91.4% (active) and 12.7% (inactive)
30 | O=C(/C=C/c1ccc(F)cc1)Nc1ncc(Cc2ccc(F)cc2)s1 | 26.5% (inactive)
31 | O=C1C(Nc2ccc(Cl)cc2)=C(I)C(=O)c2ncccc21 | 79.5% (inactive)
32 | CCCCSc1ccc2nc(-c3ccc(OCCCN=C(N)N)cc3)cn2c1 | 59.2% (inactive)
33 | COC1=CC(=O)C(OC)=C(O)C1=O | 101% (inactive)
34 | COc1ccc(-c2cc(-c3cccc(Cl)c3)c(C#N)c(=O)[nH]2)c(OC)c1 | 106% (inactive)
35 | O=C(c1cccc(Br)c1)N1CCN(c2ccnc3cc(Cl)ccc23)CC1 | 109% (inactive)
36 | COc1cc(NC2CCCCC2O)c2nc(-c3ccc(Cl)cc3)ccc2c1 (stereo not drawn) | 91.8% (inactive) and 93% (inactive)
37 | CC(=O)c1nn(-c2ccccc2)/c(=N/N=Cc2cn(-c3ccccc3)nc2-c2cc3ccccc3oc2=O)s1 | 108% (inactive)
38 | Nc1ccc(-c2ccc(N)c(Br)c2)cc1Br | 64.6% (inactive)
39 | FC(F)(F)Sc1ccc(/C=C/c2cc(/C=C/c3ccc(SC(F)(F)F)cc3)n(-c3ccccc3)n2)cc1 | 101% (inactive)

Test system: KM12 colon
Assay: as above
Conditions: 10 µM unless noted

Row | SMILES | growth
40 | CCOC(=O)c1c(-c2ccc(C)cc2)c(C#N)c(=O)n(-c2cccc(C(F)(F)F)c2)c1N | 100% (inactive)
41 | c1cc(NCCCCN2CCOCC2)c2ccc3c(ccc4c(NCCN5CCOCC5)ccnc43)c2n1 | 92.1% (inactive)
42 | CCCO/N=C/c1ccccn1 | 101% (inactive) and 103% (inactive)
43 | O=C(Nc1ncc(Cc2cccc(C(F)(F)F)c2)s1)c1ccc(-n2cnnn2)cc1 | 28.8% (inactive)
44 | N=C(N)c1ccc(-c2ccc(-c3ccc(Cl)c(Cl)c3)s2)cc1 | -91.4% (active)
45 | NC(=O)c1c(NC(=O)/C=C/c2cccs2)sc2c1CCC(=O)C2 | 14.8% (inactive)
46 | CCOc1ccccc1NC(=O)c1cc2ccccc2cc1O | 33.6% (inactive)
47 | O=C(CCl)n1nnnc1Cc1ccccc1 | 116% (inactive)
48 | CCNC(=S)n1nc(SC)c(C(=O)OCC)c1N | 97.5% (inactive)
49 | CC/C(=C(/c1ccc(Cl)cc1)c1ccc(OCCN2CCOCC2)cc1)c1ccccc1 | 96.6% (inactive)
50 | O=S(=O)(O)c1ccc(N=Nc2ccc(N=Nc3cccc4ccccc34)c(S(=O)(=O)O)c2)cc1 | 104% (inactive)
51 | Nn1c(-c2ccc(Cl)cc2)nc2c(-c3ccc(Cl)cc3)nc3ccc(Cl)cc3c2c1=O | 36.9% (inactive)
52 | Nc1ncnc2c1C(c1ccc([N+](=O)[O-])cc1)c1sc3c(F)cccc3c1O2 (stereo not drawn) | 92.8% (inactive)
53 | COc1ccc(C/C(C)=C(/c2ccc(OCCN3CCCCCC3)cc2)c2ccc(OC(=O)c3ccccc3)cc2)cc1 | 120% (inactive)
54 | COc1ccc2c(c1)oc1c(C)c3c(c(C)c12)C(=O)N(Nc1ccccc1)C3=O | 97.4% (inactive)
55 | CC(=O)c1c(C)nc(SCC(=O)Nc2ccc(Cl)cc2)n1-c1ccc(Cl)cc1 | 98.5% (inactive)
56 | C=C1C(=O)O[C@H]2[C@H]1CC/C(CNS(=O)(=O)c1ccc3ccccc3c1)=C\CC[C@@]1(C)O[C@@H]21 | 64.8% (inactive)
57 | CN(Cc1ccccc1)c1nc(Cl)c(C2CC(c3ccc4c(c3)OCO4)=NN2c2cc(Cl)cc(Cl)c2)s1 (stereo not drawn) | 98.5% (inactive)
58 | Cc1cnc(C(=O)NNc2nc3sc4c(c3c(=O)[nH]2)C(C)CCC4)cn1 (stereo not drawn) | 17.5% (inactive)
59 | N#CC1=C(N)Oc2c(sc3c(Br)cccc23)C1c1ccccn1 (stereo not drawn) | 34.9% (inactive)

Row | SMILES | growth
60 | Cc1cc2nc(C(Cl)Cl)nc(-c3ccc(Cl)cc3)n2n1 | -27.2% (active)
61 | COc1ccc(/C=C2/C(=O)N=C3N2NC(c2ccccc2)=CN3c2ccccc2)cc1 | 108% (inactive)
62 | Nc1nc(Nc2ccc(F)cc2)nn1C(=O)c1cc(Cl)ccc1Cl | 51.4% (inactive)
63 | O=C1C=C(Nc2ccccc2)c2ncccc2C1=O | -67.3% (active)
64 | O=C(N/N=C/c1ccc(O)cc1O)c1cccc(Nc2ccnc(C(F)(F)F)c2)c1 | 34.7% (inactive)
65 | O=C(N=Nc1c(O)[nH]c2ccccc12)Nc1ccc(Br)cc1 | 92.4% (inactive)
66 | Cc1nonc1-c1ccc2c(c1)OCO2 | 95.4% (inactive) and 116% (inactive)
67 | COc1ccc(-c2c[nH]c(C(=O)O)c2-c2cc(OC)c(OC)c(OC)c2)cc1 | 25% (inactive)
68 | OCCN1CCN(CC/C=C2\c3ccccc3Sc3ccc(Cl)cc32)CC1 | 2.71% (active) and 36.2% (inactive)
69 | O=C(/C=C/c1ccc(F)cc1)Nc1ncc(Cc2ccc(F)cc2)s1 | 20.9% (inactive)
70 | O=C1C(Nc2ccc(Cl)cc2)=C(I)C(=O)c2ncccc21 | 39.8% (inactive)
71 | CCCCSc1ccc2nc(-c3ccc(OCCCN=C(N)N)cc3)cn2c1 | 34.3% (inactive)
72 | COC1=CC(=O)C(OC)=C(O)C1=O | 102% (inactive)
73 | COc1ccc(-c2cc(-c3cccc(Cl)c3)c(C#N)c(=O)[nH]2)c(OC)c1 | 102% (inactive)
74 | O=C(c1cccc(Br)c1)N1CCN(c2ccnc3cc(Cl)ccc23)CC1 | 96.4% (inactive)
75 | COc1cc(NC2CCCCC2O)c2nc(-c3ccc(Cl)cc3)ccc2c1 (stereo not drawn) | 54.9% (inactive) and 68.3% (inactive)
76 | CC(=O)c1nn(-c2ccccc2)/c(=N/N=Cc2cn(-c3ccccc3)nc2-c2cc3ccccc3oc2=O)s1 | 106% (inactive)
77 | Nc1ccc(-c2ccc(N)c(Br)c2)cc1Br | 37.3% (inactive)
78 | FC(F)(F)Sc1ccc(/C=C/c2cc(/C=C/c3ccc(SC(F)(F)F)cc3)n(-c3ccccc3)n2)cc1 | 95.2% (inactive)

From PubChem BioAssay (NCI)
